Shown are actives, neighbours in structure and some others; about 3.6% of the full set was active somewhere.
mHTT-CaM PPI inh: mHTT-calmodulin interaction abrogation. inhibition, % at 15 µM. 190,000 compounds, 3.6% hits. AlphaScreen His-mHTT/GST-CaM binding, luminescence. P42858;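 note: 0% = both proteins with DMSO and 100% = one protein alone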
Pf apPOL inh: Pf-apPOL DNA polymerase inhibition. Recombinant Pf-apPOL, molecular beacon fluorescence, 1.5 h. inhibition, % at 10 µM. 210,000 compounds, 0.25% hits
Active calls of the source: *; i = inactive; / = no result shown. Cut-off read from the data, not from the text of the source: active = inhibition above about 50%; inactive = the rest.

SMILES	mHTT-CaM PPI inh	Pf apPOL inh
CC(=O)Nc1ccc(C=NNC(=O)NN=Cc2ccc(NC(C)=O)cc2)cc1	/	6
CC(=O)OC(C)C1CCC2C3CCC4CC(=O)CCC4(C)C3CCC12C (centres undefined)	/	-17
Fc1ccc(C2Nc3ccccc3C3C=CCC32)cc1 (centres undefined)	87*	16
CCCCNC(=O)c1cnn2c(C)c(Cc3cc(C)ccc3C)c(C)nc12	11	0
COc1ccc(-c2nc3n(n2)C(c2ccc(Cl)cc2)C2=C(CCCC2=O)N3)cc1OC (centres undefined)	9	0
COc1cc(CN2CCCCCCC2)cc([N+](=O)[O-])c1O	5	-6
CCN(Cc1ccccc1)S(=O)(=O)c1ccc(F)c(C(=O)Nc2cc(C)ccc2OC)c1	-4	31
Cc1ccc2nc(-c3cccc([N+](=O)[O-])c3)[nH]c2c1	12	-3
O=[N+]([O-])c1ccc(-c2nc(C=Nc3ccccc3Cl)c(O)o2)cc1	-2	0
CCN1CCN(C(=O)CCC2CCCN(C(=O)Nc3cccc(F)c3)C2)CC1 (centres undefined)	18	-6
COCC(=O)Nc1ccc(F)c(Cl)c1	-1	-16
CCOC(=O)c1sc(NC(=O)c2cccc(S(=O)(=O)N3CCOCC3)c2)nc1C	-10	-1
COc1cc(/C=C(\C#N)c2nn(CCO)c(N)c2C#N)cc2c1OCO2	1	-4
COc1ccc(NC(=O)CCC2CCCCC2)cc1OC	9	-2
Cc1nc2ccc(NC(=O)N3CCCC3)cc2nc1C	0	1
CC1=NOC(=O)/C1=C/c1ccc(OCc2ccc(C)cc2)c(Cl)c1	33	-5
Cc1ccc(C)c(CN2C(=O)NC3(CCN(C(=O)c4sccc4C)CC3)C2=O)c1	5	-3
Cc1cc([N+](=O)[O-])ccc1-c1ccc(/C=C2/NC(=O)NC2=O)o1	54*	-4
Cc1ccc(NC2=CC(=NS(=O)(=O)c3cccs3)c3ccccc3C2=O)c(C)c1	90*	3
COc1ccc(C=C2Oc3c(ccc4c3CN(CCN3CCOCC3)CO4)C2=O)c(OC)c1	55*	-36
Cc1sc2ccn(C)c(=O)c2c1C(=O)N1CCCCCC1	7	-1
COc1ccc(CN(CCC2(c3ccccc3)CCOC(C)(C)C2)C(C)=O)cc1OC (centres undefined)	68*	1
O=C(Cc1nc(-c2ccccn2)n[nH]1)Nc1ccc(F)cc1F	97*	-17
O=C(Nc1ccc2c(c1)OCO2)c1cnn2c1NC(c1cccs1)CC2C(F)(F)F (centres undefined)	7	76*
CCc1nccn1Cc1noc(-c2ccccc2)n1	-4	1
SMILES	mHTT-CaM PPI inh	Pf apPOL inh
O=C(Nc1ccc2oc(-c3ccccc3Cl)nc2c1)c1cncc(Br)c1	-8	-22
Cc1ccc(C(=O)NN=C(N)c2cnccn2)cc1	/	-12
COc1ccc(-c2c(C)c3ccc(OCC(=O)OC(C)C)cc3oc2=O)cc1OC	5	-6
CCOc1ccc(-n2sc3c(c2=S)-c2ccc(OC)cc2NC3(C)C)cc1	94*	/
Cc1ccnc(Nc2nc(C)c(C(=O)N3CCCCC3)s2)c1	5	-8
Cc1ccc(N2C(=O)C3C4C=CC(CO)(O4)C3C2=O)cc1 (centres undefined)	-4	-4
Ic1ccc2c(c1)C1C=CCC1C(c1ccncc1)N2 (centres undefined)	95*	6
O=CNC(c1ccccc1)c1cccc([N+](=O)[O-])c1 (centres undefined)	0	0
Cc1ccc(O)c(N=Cc2cccc([N+](=O)[O-])c2O)c1	20	-1
c1ccc2c(C3Nc4cccc5cccc(c45)N3)cccc2c1	77*	/
Oc1cccc2ccc(/C=C/c3ccc4c(c3)OCO4)nc12	37	-1
C=CCNC(=O)/C(=C\c1ccc2c(c1)OCO2)NC(=O)c1ccc(OC)cc1	-2	-4
NC(=O)c1ccccc1NC(=O)c1cccnc1Cl	4	6
CCc1ccc(C(Nc2ccccn2)c2ccc3cccnc3c2O)cc1 (centres undefined)	97*	-2
Cc1cc(-c2nnc(NC(=O)c3ccc(S(=O)(=O)N(C)C)cc3)o2)c(C)o1	58*	-50
O=C(/C=C/c1ccccc1)NC(Nc1cccnc1)C(Cl)(Cl)Cl (centres undefined)	31	0
CC(C)N(Cc1cccs1)C(=O)C1C2CC3OC(=O)C1C3C2 (centres undefined)	-2	-4
O=[N+]([O-])c1ccc(OS(=O)(=O)c2ccc3ccccc3c2)c2ncccc12	100*	/
CCC(=O)N1CCN(S(=O)(=O)c2ccc(C)cc2)C1c1ccc(N(C)C)cc1 (centres undefined)	18	-9
O=c1[nH]c2ccc(S(=O)(=O)NCc3ccco3)cc2s1	-1	2
O=[N+]([O-])c1cccc(S(=O)(=O)n2cc(Br)cn2)c1	80*	-2
O=C(Nc1nnc(COc2ccc([N+](=O)[O-])cc2)s1)Nc1ccccc1F	2	-56
Cc1cc(C)cc(C(=O)NCC2CCN(c3cc(-c4ccncc4)[nH]n3)CC2)c1	23	0
O=C(Cc1csc(NC(=O)c2cnccn2)n1)Nc1cccc(C(F)(F)F)c1	84*	8

Compound activity deposited in PubChem by University of Kansas High Throughput Screening Laboratory.
